The target in test [1] is Glutathione peroxidase 1 (Homo sapiens) (UniProt P07203). Put plainly: Primary qHTS Assay for Inhibitors of Recombinant Selenoprotein Glutathione Peroxidase 1 (GPX1) (AID 1845191). Further: nearly all actives have a fitted effect of over 65% in size. Further: potency means the concentration at half of the fitted maximal effect. On activity, negative = inhibition: on the % scale 0 is the no-effect control and ±100 the full control effect. Particulars: recombinant GPX1, GR-coupled NADPH fluorescence, 15 min; series mostly up to 48.8 µM. Summed up: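 GPX1 10 nM, GR 100 nM, GSH 1 mM, NADPH 0.5 mM, CHP 0.5 mM (final). 30-min cpd preincubation, RT. Ex340/Em450 read t=0, t=15 min.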
In general terms: qHTS replaces the single test concentration by a dilution series.

Test [2] addresses Phospholipid hydroperoxide glutathione peroxidase GPX4 (Homo sapiens) (UniProt P36969). Put plainly: Primary qHTS Assay for Inhibitors of Recombinant Selenoprotein Glutathione Peroxidase 4 (GPX4) (AID 1845192). Further: nearly all actives have a fitted effect of over 65% in size. Further: potency means the concentration at half of the fitted maximal effect. Particulars: recombinant GPX4, GR-coupled NADPH fluorescence, 15 min; series mostly up to 50 µM. Summed up: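 qHTS, GR-coupled: GPX4 200 nM + cpd 30 min RT → GSH 1 mM, NADPH 0.5 mM, GR 100 nM → CHP 0.5 mM start; fluor 340/450 at t0 and t15 min; no-enzyme wells as control.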

Test [3] addresses Luciferin 4-monooxygenase (Photinus pyralis) (UniProt P08659). Put plainly: Primary firefly luciferase (FLuc) qHTS assay for identification of artifact compounds. (AID 1845220). Further: nearly all actives have a fitted effect of over 60% in size. Particulars: purified firefly luciferase, luminescence, 5 min; series mostly up to 54.1 µM. A digest of the protocol: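 In this counter-screen for luciferase artifacts, test compounds met substrate (10 uM each luciferin and ATP) before 10 nM enzyme started the reaction. Light output was measured 5 min later.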

Test [4] can be described thus: Primary fluorescence-based thiol-reactive (MSTI) qHTS assay for identification of artifact compounds. (AID 1845221).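 Further: thiol-reactive compounds lower the probe fluorescence signal; nearly all actives have a fitted effect of over 65% in size.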 Particulars: MSTI thiol-reactivity probe, 1 h; series mostly up to 53.8 µM. A digest of the protocol: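 MSTI probe at 4 uM final in 2% DMSO/PBS pH 7.4; compounds, 1 h at room temperature in dark. Fluorescence Ex/Em 525/598 nm, normalised to Acetyl-MSTI and MSTI, fitted to 4-parameter Hill.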

In test [5] the test system is Nanoluciferase (engineered Oplophorus gracilirostris luciferase). Briefly: Primary Nanoluciferase (NLuc) qHTS assay for identification of artifact compounds. (AID 1845222).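 Further: NLuc secreted into diluted conditioned medium of S16 cells.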 Particulars: NLuc-conditioned medium, Nano-Glo luminescence, 5 min; series mostly up to 54.1 µM. A digest of the protocol: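 Using secreted nanoluciferase in S16 culture medium (0.22 um filtered, 1:55 dilution), compounds were preincubated 15 min at RT. Signal was generated with Nano-Glo reagent (1:100) over 5 min.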

Several values for one entry are separate records, joined by “and”; a condition that tells them apart may be missing. Identical values can stand only once. Records with an inconclusive call do not appear. Some compounds were tested as several samples or in several runs, with calls that do not always agree. Activity calls are given as the source filed them. The call rests on the fitted dose curve; in most records, active means well fitted curve in the direction sought with a large enough effect; inconclusive means small, poorly fitted or top-dose-only effect, or another doubt; inactive means no such curve, though single readings can be large; an effect the other way counts as inactive or inconclusive.

Glutathione peroxidase 1 (Homo sapiens), sequence (P07203 whole entry, looked up): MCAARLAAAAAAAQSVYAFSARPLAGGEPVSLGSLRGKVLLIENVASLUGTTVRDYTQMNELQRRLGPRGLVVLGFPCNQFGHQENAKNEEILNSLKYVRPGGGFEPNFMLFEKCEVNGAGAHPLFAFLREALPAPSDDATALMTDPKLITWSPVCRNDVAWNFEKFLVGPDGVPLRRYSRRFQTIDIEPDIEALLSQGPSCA
Phospholipid hydroperoxide glutathione peroxidase GPX4 (Homo sapiens), sequence (P36969 whole entry, looked up): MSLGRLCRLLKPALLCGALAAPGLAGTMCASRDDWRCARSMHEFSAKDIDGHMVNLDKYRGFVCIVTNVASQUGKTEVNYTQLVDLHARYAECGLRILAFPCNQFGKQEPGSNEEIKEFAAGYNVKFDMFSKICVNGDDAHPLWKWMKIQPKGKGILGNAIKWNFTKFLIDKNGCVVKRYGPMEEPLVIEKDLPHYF

Take `CC(C)C(C)C(O)C1CC23CC(=O)C4(O)C(=C2CCC3C1C)C=CC1(O)CC(O)CCC14C` (stereo not given): the Potency entry in test [1], in test [2], in test [3], in test [4] and in test [5] was “inactive” throughout.

Take `COCCN(C(=O)c1cc(OC)c(OC)c(OC)c1)c1nc(-c2ccccc2)cs1`: the Potency entry in test [1], in test [2], in test [3], in test [4] and in test [5] was “inactive” throughout.

For the compound `c1cc(-c2cnn3cc(-c4ccc(N5CCNCC5)cc4)cnc23)c2cccnc2c1`, the Potency entry in test [1], in test [2], in test [3], in test [4] and in test [5] was “inactive” each time.

As to `COCCCNC(=O)c1ccc(Cn2c(=O)c3ccccc3n(Cc3ccc(C(C)C)cc3)c2=O)cc1`, the Potency result in test [1], in test [2], in test [3], in test [4] and in test [5] was “inactive” each time.

For `CCCCOc1ccc(S(=O)(=O)n2c(C)nc3ccccc32)cc1`, the Potency entry in test [1], in test [2], in test [3], in test [4] and in test [5] was “inactive” throughout.

As for `CCC[C@@]1(CCc2ccccc2)CC(O)=C([C@H](CC)c2cccc(NS(=O)(=O)c3ccc(C(F)(F)F)cn3)c2)C(=O)O1`, the Potency result in test [1], in test [3], in test [4] and in test [5] was “inactive” in each case. The Potency entry in test [2] was “inactive and 6.31 µM (active)”.

Turning to `CC(C)S(=O)(=O)Nc1ccc(F)c(C(=O)c2c[nH]c3ncc(-c4cccnc4)cc23)c1F`, the Potency entry in test [1], in test [2], in test [3], in test [4] and in test [5] was “inactive” each time.

As to `C=C1CCN([C@H](C)[C@](O)(Cn2cncn2)c2ccc(F)cc2F)CC1`, the Potency result in test [1], in test [2], in test [3], in test [4] and in test [5] was “inactive” in each case.

Turning to `COC1=CC(=O)O/C1=C(/OC)[C@@H]1O[C@H]1c1ccccc1`, the Potency entry in test [1], in test [2], in test [3], in test [4] and in test [5] was “inactive” each time.

As to `Nc1c(S(=O)(=O)c2ccccc2)c2nc3ccccc3nc2n1-c1ccc(F)cc1`, the Potency in test [1] is 20.2 µM (active). Moreover, the Potency entry in test [2], in test [3], in test [4] and in test [5] was “inactive” in each case.

As to `C=C1CC2OC(=O)C(=C)C2C(OC(=O)/C(C)=C\C)CC2(C)OC1=CC2=O` (stereo not given), the Potency entry in test [1], in test [2], in test [3], in test [4] and in test [5] was “inactive” in each case.

As to `O=C(c1ccccn1)N(Cc1cccs1)C1(C(=O)NC2CCCCC2)CCCCC1`, the Potency entry in test [1], in test [2], in test [3], in test [4] and in test [5] was “inactive” throughout.

Turning to `CCCCc1c(-c2ccc(OC)cc2)[nH]c2nccnc12`, the Potency entry in test [1], in test [2], in test [3], in test [4] and in test [5] was “inactive” each time.

Turning to `CC1(C)CC[C@]23CO[C@@]4(CCC5[C@@]6(C)CC[C@H](O[C@@H]7OC[C@H](O[C@@H]8O[C@H](CO)[C@@H](O)[C@H](O)[C@H]8O[C@@H]8OC[C@@H](O)[C@H](O)[C@H]8O)[C@H](O)[C@H]7O)[C@@](C)(CO)C6CC[C@@]5(C)[C@]4(C)CC2=O)[C@@H]3C1` (stereo not given in full), the Potency result in test [1] and in test [2] was “inactive” throughout. Besides, the outcome in test [3] was “inactive [at 11.6 µM]”. Further, the activity change, negative = thiol reactive in test [4] is 249% [at 11.5 µM] (inactive). In addition, in test [5], the activity, negative = inhibition is 3.95% [at 11.6 µM] (inactive).

Consider `C=CCC1=C[C@]2(OC)[C@H](C)[C@@H](c3ccc4c(c3)OCO4)O[C@]2(OC)CC1=O`, for which the Potency result in test [1], in test [2], in test [3], in test [4] and in test [5] was “inactive” throughout.

Turning to `CN(C)C(=O)C(=O)c1cn(C)c2cc(Cl)c(C(=O)N3CCC(Cc4ccc(F)cc4)CC3)cc12`, the Potency result in test [1], in test [2], in test [3], in test [4] and in test [5] was “inactive” each time.

With `Cc1cc2c(c(=O)o1)C=C1CC[C@H]([C@H](C)Cn3cnc(=N)c4[nH]cnc43)C[C@@H]1O2`, the Potency result in test [1], in test [2], in test [3], in test [4] and in test [5] was “inactive” each time.

Turning to `Nc1ncnc2c1c(-c1ccc(Cl)cc1)nn2-c1cccc(-c2cnnn2Cc2cccc(-c3ccccc3)c2)c1`, the Potency result in test [1], in test [2], in test [3], in test [4] and in test [5] was “inactive” throughout.

As for `CC(C)(Cc1ccccc1)NCC(O)c1ccc(O)c(NS(C)(=O)=O)c1` (stereo not given), the Potency result in test [1], in test [2], in test [3], in test [4] and in test [5] was “inactive” in each case.

Consider `OC1(CN2CCC(COc3noc4cccc(O[C@@H]5CCOC5)c34)CC2)CCOCC1`, for which the Potency entry in test [1], in test [2], in test [3], in test [4] and in test [5] was “inactive” throughout.

For the compound `N#Cc1cc(C2=Nc3ccc(Br)cc3NC(=O)C2)ccn1`, the Potency result in test [1], in test [2], in test [3], in test [4] and in test [5] was “inactive” each time.

As to `CC(=O)O[C@H]1[C@@]2(O)C[C@H](C)[C@H](OC(=O)c3ccccc3)[C@@H]2[C@@H](OC(=O)CO)[C@]2(OC(C)=O)C[C@H]3C(=O)C(C)(C)C[C@@H]3[C@@]1(C)[C@H]2OC(C)=O`, the Potency entry in test [1], in test [2], in test [3], in test [4] and in test [5] was “inactive” throughout.

For the compound `CNC(=O)c1cc(Oc2ccc(NC(=O)c3cccc(C(F)(F)F)c3)cc2)ccn1`, the Potency result in test [1], in test [2], in test [3], in test [4] and in test [5] was “inactive” throughout.

Take `CC(C)(C)[C@H](NC(=O)c1ccc(N)c(Cl)c1)C(=O)N1CCC[C@H]1C(=O)N[C@H](C#N)CC(=O)O`: the Potency entry in test [1], in test [2], in test [3], in test [4] and in test [5] was “inactive” each time.

Turning to `CC(C)c1ccc(NC(=O)c2cccs2)c(-c2nc3ccccc3[nH]c2=O)c1`, the Potency result in test [1], in test [2], in test [3], in test [4] and in test [5] was “inactive” throughout.

Regarding `CCc1cc(C(N)=O)ccc1-n1nc(C(C)C)c2c(-n3cnc(-c4cnn(C)c4)c3)ccnc21`, the Potency result in test [1], in test [2], in test [3], in test [4] and in test [5] was “inactive” throughout.

The record behind these values is PubChem BioAssay (NCATS).
